Measurements reported in PubChem BioAssay AID1573 (National Center for Advancing Translational Sciences (NCATS), 2009).
Inconclusive results are not listed. Active and inactive are the calls of the source. Calls follow the shape of the dose curve; as a rule, active = well fitted inhibition curve with a large enough effect; inconclusive = small, poorly fitted or top-dose-only effect; inactive = no such curve, though single readings can be large or run the other way.

The compounds below were run against Thyroid hormone receptor beta (Homo sapiens) (UniProt P10828) (assay: Concentration Response Confirmation Assay for Inhibitors of the Interaction of Thyroid Hormone Receptor and Steroid Receptor Coregulator 2). Conditions: TRb LBD + Texas Red SRC2 peptide, fluorescence polarization, 5 h; series mostly up to 92.2 µM.
Description: NIH Molecular Libraries Probe Production Network [MLPCN] NIH Chemical Genomics Center [NCGC] MLPCN Grant: DK058080 Assay Provider: R. Kip Guy, St. Jude Children's Research Hospital NCGC Assay Overview: Thyroid receptor (TR) regulates many homeostatic processes including basal metabolism, cardiovascular function, body weight, and lipid trafficking. TR modulators are potential therapeutics for obesity and hyperlipidemias but current thyroid analogs have undesirable side effects, particularly cardiac stimulation. To identify inhibitors that specifically prevent the interaction of TR with the steroid receptor coregulator 2 (SRC2), a fluorescence polarization assay was screened. This assay detects interaction of the ligand-binding domain of human TRb with a Texas Red labeled SRC2 peptide, corresponding to a 20 amino acid region of the nuclear receptor interaction domain (Arnold et al., 2006). Small molecule inhibitors that block the interaction of TR and SRC2 are detected by a decrease in fluorescence polarization. This assay is a confirmation assay for AID 1469. Arnold, L. A.; Estebanez-Perpina, E.; Togashi, M.; Shelat, A.; Ocasio, C. A.; McReynolds, A. C.; Nguyen, P.; Baxter, J. D.; Fletterick, R. J.; Webb, P.; Guy, R. K. A high-throughput screening method to identify small molecule inhibitors of thyroid hormone receptor coactivator binding. Sci STKE 2006, p 13.
NCGC Assay Protocol Summary: For screening, 5 uL/well 0.6 uM TRb and 20 nM SRC2 Texas Red in protein buffer (20mM Tris hydrochloride, 100mM NaCl, 10% glycerol, 1mM EDTA, 0.01% NP-40, 1mM DTT, 1uM T3 and 5% DMSO) was dispensed into black solid 1536-well plates (Grenier) using a solenoid-based dispenser. Following transfer of 23 nL compound or DMSO vehicle by a pin tool, the plates were centrifuged 15 s at 1000 RPM and incubated 5 hr at ambient temperature. The plates were read by an Envision (Perkin Elmer) to detect fluorescence polarization of SRC2 Texas Red (555 nm excitation and 632 nm emission). Data were normalized to unbound (all components except TRb) and bound SRC2 Texas Red controls. In this assay, we provide % activity data for each concentration as well as potencies for the active compounds. Keywords: NIH Roadmap, MLPCN, MLI, MLSMR, qHTS, NCGC, qHTS, thyroid hormone receptor, steroid receptor coactivator, fluorescence polarization

Thyroid hormone receptor beta (Homo sapiens), sequence (P10828 whole entry, looked up, the tested form may be a part): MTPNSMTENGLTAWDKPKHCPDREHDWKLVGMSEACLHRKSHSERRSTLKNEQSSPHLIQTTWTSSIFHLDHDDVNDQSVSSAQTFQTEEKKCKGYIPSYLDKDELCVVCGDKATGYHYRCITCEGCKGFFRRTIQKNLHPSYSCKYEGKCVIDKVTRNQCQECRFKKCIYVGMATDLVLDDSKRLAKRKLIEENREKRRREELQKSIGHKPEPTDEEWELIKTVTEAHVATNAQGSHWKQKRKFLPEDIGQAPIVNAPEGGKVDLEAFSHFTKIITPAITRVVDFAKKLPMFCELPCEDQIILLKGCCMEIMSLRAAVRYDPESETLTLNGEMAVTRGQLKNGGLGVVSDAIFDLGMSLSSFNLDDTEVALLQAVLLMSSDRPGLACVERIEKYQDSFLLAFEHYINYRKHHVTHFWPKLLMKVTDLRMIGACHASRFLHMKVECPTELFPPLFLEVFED

| SMILES | Potency |
| --- | --- |
| CS(=O)(=O)c1ccc(C(=O)OCC(=O)NC(=O)C2CCCCC2)cc1[N+](=O)[O-] | 10 µM (active) |
| CC1=NN(Cc2ccccc2)C(=O)C1 | inactive |
| CN1N=C(C(C)(C)C)CC1=O | inactive |
| Cc1ccc(OC(=S)Nc2ccc(O)cc2)cc1 | inactive |
| CCCCOc1ccc(C(=O)CCN2CCOCC2)cc1 | 5.01 µM (active) |
| O=C(NNc1cc(N2CCOCC2)nc(N2CCOCC2)n1)c1ccc([N+](=O)[O-])cc1 | 20 µM (active) |
| O=C(O)C1C2C=CC(O2)C1C(=O)Nc1ccc(S(=O)(=O)N2CCc3ccccc32)cc1 (stereo not given) | 39.8 µM (active) |
| O=C(O)/C=C/C(=O)Nc1ccc(OC(F)(F)F)cc1Br | 50.1 µM (active) |
| Nc1cc(-c2ccccc2)c[nH]c1=O | inactive |
| Cc1ccccc1Nc1cc2ccccc2c(=O)[nH]1 | 15.8 µM (active) |
| Cc1cccc(S(=O)(=O)c2cn(Cc3ccccc3)c3cc(N4CCC(C)CC4)c(F)cc3c2=O)c1 | inactive |
| COc1cc(/C=C(\C#N)C(=O)NCC2CCCO2)ccc1OCCC(C)C (stereo not given) | 35.5 µM (active) |
| O=C1CCCC(O)=C1N=Nc1cccc(S(=O)(=O)N2CCOCC2)c1 | inactive |
| COn1c2c(c3c4nonc4ccc31)CCCC2 | 35.5 µM (active) |
| CCCc1cc(=O)[nH]c(=S)[nH]1 | inactive |
| C=CCNC(=O)/C(C#N)=C/c1c(C)nn(-c2ccc(Cl)cc2)c1Cl | 17.8 µM (active) |
| Cn1c(NNC(=O)c2c(F)cccc2F)cc(=O)n(C)c1=O | inactive |
| COc1ccc(-c2nc(CS(=O)CC(=O)NCc3ccccn3)c(C)o2)cc1 (stereo not given) | 35.5 µM (active) |
| Oc1ccc2ccccc2c1/C=N/c1nc2c(s1)CCCC2 | 28.2 µM (active) |
| Cc1cc(N=Cc2c(O)ccc3ccccc23)no1 | 28.2 µM (active) |

| SMILES | Potency |
| --- | --- |
| C=CCNC(=O)/C(C#N)=C\c1cc(Cl)c(OCC)c(OC)c1 | 35.5 µM (active) |
| O=C(NNc1cc(N2CCOCC2)nc(N2CCOCC2)n1)c1ccc(Cl)c(Cl)c1 | 31.6 µM (active) |
| Oc1ccc2ccccc2c1/C=N/c1nccs1 | 31.6 µM (active) |
| O=c1cc(C23CC4CC(CC(C4)C2)C3)[nH][nH]1 | inactive |
| COc1cc(C(c2c(C)[nH][nH]c2=O)c2c(C)[nH][nH]c2=O)ccc1OC(=O)c1cccc(C)c1 | 31.6 µM (active) |
| Cn1cc[nH]c1=S | inactive |
| O=C(O)/C=C/C(=O)Nc1ccc(SC(F)(F)C(F)(F)C(F)(F)F)cc1 | 7.94 µM (active) |
| Cc1cccc(Cn2c(C(=O)OC(C)C)cc3c2ccn3C)c1 | inactive |
| Oc1ccc2ccccc2c1C=NC12CN3CCN(CN(C3)C1)C2 | 28.2 µM (active) |
| CCCCCCN=CC1=C(O)CC(C)(C)CC1=O | inactive |
| Cc1nc2ccccc2n2c(O)c(CC(=O)O)cc12 | 35.5 µM (active) |
| Cc1nnc(SCC(=O)Nc2ccc(N(C)C)cc2)[nH]c1=O | inactive |
| C=CC(=O)OCCOc1ccccc1 | 112 µM (active) |
| O=C(Nc1nc2ccc(Cl)cc2s1)c1ccc(N2CCCCC2)c([N+](=O)[O-])c1 | inactive |
| Cn1c(=O)[nH]c2nnc(-c3ccc(Cl)c(Cl)c3)nc2c1=O | inactive |
| Nc1cc(-c2ccncc2)c[nH]c1=O | inactive |
| CN(CCO)c1nc(N)c2c(N)nc3c(c2c1C#N)CC(=O)N3C1CCCC1 | inactive |
| O=c1[nH]c(Nc2ccccc2)cc2ccccc12 | 35.5 µM (active) |
| CN1CCc2ccc3c4c2[C@]1(C)Cc1cccc(c1-4)OCO3 | 89.1 µM (active) |
| CCCCOc1ccc(C(=O)CCN2CCCCC2)cc1 | 5.01 µM (active) |
